This note sets out measurements from PubChem BioAssay.

A word on the inhibition: it is the drop in the measured response relative to a control, in per cent.

Values without a mark were called inactive. No rule for the calls is given here.

The assay deals with Pantothenate synthetase (Mycobacterium tuberculosis (strain ATCC 25618 / H37Rv)) (UniProt P9WIL5). Put plainly: Recombinant Mtb pantothenate synthetase (PanC) inhibitors, coupled enzyme, confirmatory (AID 375).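 Also: 0% = full reaction with vehicle and 100% = no enzyme background.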 The following applies: coupled enzyme assay; at 10 µM, hits give high values.
Sequence of Pantothenate synthetase (Mycobacterium tuberculosis (strain ATCC 25618 / H37Rv)) (P9WIL5 whole entry, looked up): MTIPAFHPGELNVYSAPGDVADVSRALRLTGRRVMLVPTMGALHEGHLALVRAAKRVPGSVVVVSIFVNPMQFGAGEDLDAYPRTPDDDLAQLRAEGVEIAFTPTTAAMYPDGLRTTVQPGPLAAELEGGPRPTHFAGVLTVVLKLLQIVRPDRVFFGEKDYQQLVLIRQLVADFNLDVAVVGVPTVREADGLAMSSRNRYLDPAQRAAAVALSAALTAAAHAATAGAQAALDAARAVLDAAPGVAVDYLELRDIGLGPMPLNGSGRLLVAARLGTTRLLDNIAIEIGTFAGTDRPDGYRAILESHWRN
In the case of `COc1ccccc1C1C(C#N)=C(N)Oc2cc(C)n(Cc3ccccn3)c(=O)c21` (stereo not given), the inhibition was 1%.

On to `O=C(Oc1cccc2cccnc12)c1cccc(-n2cnnn2)c1`, for which the inhibition is 0%.

On to `CN(C)/C=N/c1ncnc2c1cnn2-c1ccc(C(F)(F)F)cn1`, for which the inhibition was 3%.

As to `O=c1[nH]c(=O)n(C2CCCCCC2)c(O)c1C=NCc1ccc(F)cc1`, the inhibition is 4%.

Consider `O=C(CSc1nc2ccccc2nc1SCC(=O)N1CCOCC1)N1CCOCC1`, for which the inhibition was 0%.

As for `Cn1c(=O)c(=O)n(C)c2cc(S(=O)(=O)CCC(=O)N3CCOCC3)ccc21`, the inhibition was 0%.

With `Cc1ccc(-n2c(=O)[nH]c3c(C(N)=O)nc(CC(C)C)nc32)cc1`, the inhibition was 0%.

Take `O=C(COc1ccccc1)NCC(c1cccs1)N1CCOCC1` (stereo not given): the inhibition was 4%.

With `CCOc1ccc2[nH]cc(C(=O)N3CCN(CC)CC3)c(=O)c2c1`, the inhibition was 0%.

In the case of `S=C(c1ccc(-c2cc(Cl)ccc2Cl)o1)N1CCOCC1`, the inhibition was 0%.

Turning to `O=C(NCCCn1ccnc1)c1csc2ccccc12`, the inhibition was 7%.

For `CCCCNC(=O)C(C#N)c1nc2ccccc2nc1N1CCCC1` (stereo not given), the inhibition is 0%.

With `Cc1ccc(S(=O)(=O)NCCNC(=O)C2CCCNC2=O)cc1` (stereo not given), the inhibition is 6%.

On to `O=C(CN1C(=O)CCSc2ccccc21)Nc1ccc(F)cc1`, for which the inhibition is 1%.

As for `COc1cc2c(cc1OC)-c1nnc(C)n1C1(CCCC1)C2`, the inhibition was 0%.

For `COC(=O)c1ccccc1S(=O)(=O)NC(=O)c1ccccc1`, the inhibition is 0%.

With `O=C1CCNc2cc3ccccc3cc21`, the inhibition was 3%.

On to `CN1CCN(CCCN2c3ccccc3Sc3ccc(C(F)(F)F)cc32)CC1`, for which the inhibition was 1%.

With `C=CCSc1nc(N)c2c(C)c(C)sc2n1`, the inhibition was 0%.

For the compound `O=C(CSc1ncnc2c1oc1ccccc12)Nc1ccccc1C(F)(F)F`, the inhibition was 0%.

Consider `CCN(CC)C(=O)C1CCCc2c1[nH]c1ccc(Cl)cc21` (stereo not given), for which the inhibition was 0%.

As to `Cc1cccc(-n2c(Cc3cc(=O)[nH]c(=O)[nH]3)nnc2SCC(=O)NCc2ccco2)c1`, the inhibition was 4%.

On to `O=C1c2ccccc2C(=O)N1CNc1ccccc1`, for which the inhibition was 0%.

`COC(=O)/C=c1/s/c(=C(/C#N)C(=O)N2CCOCC2)n(-c2ccccc2)c1=O`: the inhibition is 4%.

Turning to `CC(C)OP(=O)(c1ccc(N(C)C)cc1)C(O)c1ccccc1F` (stereo not given), the inhibition is 0%.

Take `CCc1ccc2[nH]c(=O)c(C(c3nnnn3CC3CCCO3)N3CCCc4ccccc43)cc2c1` (stereo not given): the inhibition is 0%.

Consider `CC(=O)Nc1ccc(S(=O)(=O)NCC2CCC(C(=O)NCCCN3CCCC3=O)CC2)cc1` (stereo not given), for which the inhibition was 0%.

Regarding `Cc1ccc(C)c(N2C(=O)CN=C2Nc2ccccc2Cl)c1`, the inhibition was 4%.

As for `COc1ccc(N2CCN(C(=O)CCNS(=O)(=O)c3ccc(Br)s3)CC2)cc1`, the inhibition is 3%.

As to `COC(=O)CN1C(=O)C(O)(CC(=O)c2ccc(Cl)cc2)c2ccccc21` (stereo not given), the inhibition was 0%.

With `Cc1cccc(NC(=O)c2cc3n(n2)C(C(F)(F)F)CC(c2ccc4c(c2)OCO4)N3)c1` (stereo not given), the inhibition is 4%.

Take `COc1ccc2c(c1)c(CC(=O)OCC(=O)O)c(C)n2C(=O)c1ccc(Cl)cc1`: the inhibition was 0%.

`COc1ccc(-c2cc(C(=O)N3CCN(Cc4ccccc4)CC3)no2)cc1OC`: the inhibition is 3%.

On to `O=C1c2ccccc2C(Nc2ccc3nc(-c4cccnc4)[nH]c3c2)N1Cc1ccco1` (stereo not given), for which the inhibition was 0%.

For `Cc1ccc(S(=O)(=O)C(C#N)c2nc3ccccc3nc2N2CCCCC2)cc1` (stereo not given), the inhibition was 2%.

`O=C(O)c1cc2c(s1)CCCC2`: the inhibition was 0%.

As to `CC1CCCC(C)N1C(=O)COC(=O)c1ccc[nH]c1=O` (stereo not given), the inhibition was 0%.

Regarding `COc1ccc(OCCN2C(=O)NC(C)(c3ccc(C)cc3)C2=O)cc1` (stereo not given), the inhibition is 1%.

For `OCCN1CCN(CC(O)COc2ccc3ccccc3c2)CC1` (stereo not given), the inhibition is 0%.

For the compound `O=c1c2cn[nH]c2nc(SCc2ccc3c(c2)OCCO3)n1-c1ccccc1`, the inhibition is 3%.
